Measured values taken from PubChem BioAssay AID1159580 (chemical genetic matrix, 2015).
Where “and” joins values, the source holds several entries; their conditions need not be identical. Identical values can stand only once. Out of some 5,500 compounds screened, about 2,000 (36%) were called active. Not shown: some 18% with an inconclusive outcome. No stated cut-off is given here; in the data, active means normalized growth mostly below about 0.91 (no sharp cut-off); inconclusive means no clear call, values can overlap the other calls; inactive means mostly above about 0.92. Some of the results follow.

Assay: chemical genetic growth profiling, strain panel (AID 1159580);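 further: tested at 20 µM; growth read once vehicle control cultures reached saturation at 30 °C; 1 = growth at the plate median or of vehicle wells; lower values mean less growth of the strain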
Conditions: growth OD

Measured: normalized growth

Cc1nc2ccccn2c(=O)c1CCN1CCC(C(=O)c2ccc(F)cc2)CC1
inactive: S. cerevisiae deletion strains, locus YJR075W, strain HOC1, hits give low values 0.974 and 1.01 | S. cerevisiae deletion strains, locus YKL009W, strain mrt4, hits give low values 1.01 | S. cerevisiae deletion strains, locus YKL068W, hits give low values 1 | S. cerevisiae deletion strains, locus YKL085W, strain MDH1 (second series), hits give low values 1.03 | S. cerevisiae deletion strains, locus YKL085W, strain MDH1, hits give low values 1.03 | S. cerevisiae deletion strains, locus YKL160W, strain elf1, hits give low values 0.991 | S. cerevisiae deletion strains, locus YKL190W, strain CNB1, hits give low values 1.02 | S. cerevisiae deletion strains, locus YKR001C, strain vps1, hits give low values 0.995 | S. cerevisiae deletion strains, locus YKR026C, strain gcn3, hits give low values 0.98 | S. cerevisiae deletion strains, locus YKR091W, strain srl3, hits give low values 0.994 | S. cerevisiae deletion strains, locus YLL001W, strain dnm1, hits give low values 0.997 | S. cerevisiae deletion strains, locus YLL026W, hits give low values 0.989 | S. cerevisiae deletion strains, locus YLL041C, strain sdh2, hits give low values 0.991 | S. cerevisiae deletion strains, locus YLR027C, strain aat2, hits give low values 1 | S. cerevisiae deletion strains, locus YLR039C, strain RIC1, hits give low values 1.03 | S. cerevisiae deletion strains, locus YLR058C, strain SHM2, hits give low values 1.02 | S. cerevisiae deletion strains, locus YLR102C, strain apc9, hits give low values 0.993 | S. cerevisiae deletion strains, locus YLR113W, strain HOG1, hits give low values 1.01 | S. cerevisiae deletion strains, locus YLR221C, strain rsa3, hits give low values 1 | S. cerevisiae deletion strains, locus YLR258W, strain gsy2, hits give low values 0.986 | S. cerevisiae deletion strains, locus YLR262C, strain YPT6 (second series), hits give low values 0.954 | S. cerevisiae deletion strains, locus YLR262C, strain YPT6, hits give low values 1.05 | S. cerevisiae deletion strains, locus YLR268W, strain sec22, hits give low values 0.995 | S. cerevisiae deletion strains, locus YLR320W, strain mms22, hits give low values 1 | S. cerevisiae deletion strains, locus YLR330W, strain CHS5, hits give low values 1.02 | S. cerevisiae deletion strains, locus YLR342W, strain FKS1 (second series), hits give low values 0.988 | S. cerevisiae deletion strains, locus YLR342W, strain FKS1, hits give low values 0.988 | S. cerevisiae deletion strains, locus YLR357W, strain rsc2, hits give low values 0.924 | S. cerevisiae deletion strains, locus YLR370C, strain arc18, hits give low values 0.991 | S. cerevisiae deletion strains, locus YLR371W, strain rom2, hits give low values 0.989 | S. cerevisiae deletion strains, locus YLR384C, strain iki3, hits give low values 0.985 | S. cerevisiae deletion strains, locus YLR418C, strain cdc73, hits give low values 1.01 | S. cerevisiae deletion strains, locus YML016C, strain PPZ1, hits give low values 1.02 | S. cerevisiae deletion strains, locus YML032C, strain rad52, hits give low values 0.985 | S. cerevisiae deletion strains, locus YML120C, strain ndi1, hits give low values 1 | S. cerevisiae deletion strains, locus YML124C, strain tub3, hits give low values 0.995 | S. cerevisiae deletion strains, locus YMR058W, strain fet3, hits give low values 1 | S. cerevisiae deletion strains, locus YMR078C, strain ctf18, hits give low values 0.994 | S. cerevisiae deletion strains, locus YMR125W, strain sto1, hits give low values 0.962 | S. cerevisiae deletion strains, locus YMR129W, hits give low values 0.998 | S. cerevisiae deletion strains, locus YMR205C, strain PFK2, hits give low values 0.985 | S. cerevisiae deletion strains, locus YMR223W, strain ubp8, hits give low values 0.966 | S. cerevisiae deletion strains, locus YMR231W, strain pep5, hits give low values 0.977 | S. cerevisiae deletion strains, locus YMR307W, strain GAS1, hits give low values 1.01 and 1 | S. cerevisiae deletion strains, locus YNL067W, strain RPL9B, hits give low values 1.04 | S. cerevisiae deletion strains, locus YNL071W, strain lat1, hits give low values 0.993 | S. cerevisiae deletion strains, locus YNL128W, strain TEP1, hits give low values 1.02 and 1.01 | S. cerevisiae deletion strains, locus YNL153C, strain GIM3, hits give low values 1.06 | S. cerevisiae deletion strains, locus YNL175C, strain NOP13, hits give low values 1.01 | S. cerevisiae deletion strains, locus YNL183C, strain NPR1, hits give low values 0.979 | S. cerevisiae deletion strains, locus YNL197C, strain WHI3, hits give low values 1.03 | S. cerevisiae deletion strains, locus YNL209W, strain ssb2, hits give low values 0.994 | S. cerevisiae deletion strains, locus YNL224C, strain SQS1, hits give low values 1.01 | S. cerevisiae deletion strains, locus YNL233W, strain BNI4, hits give low values 1.03 | S. cerevisiae deletion strains, locus YNL248C, strain rpa49, hits give low values 0.979 | S. cerevisiae deletion strains, locus YNL250W, strain rad50, hits give low values 0.999 | S. cerevisiae deletion strains, locus YNL271C, strain bni1, hits give low values 0.977 | S. cerevisiae deletion strains, locus YNL298W, strain CLA4, hits give low values 0.987 | S. cerevisiae deletion strains, locus YNL307C, strain MCK1, hits give low values 0.987 | S. cerevisiae deletion strains, locus YNL322C, strain KRE1 (second series), hits give low values 0.966 | S. cerevisiae deletion strains, locus YNL322C, strain KRE1, hits give low values 1.02 and 1.01 | S. cerevisiae deletion strains, locus YNR049C, strain mso1, hits give low values 0.995 | S. cerevisiae deletion strains, locus YNR052C, strain pop2, hits give low values 0.974 | S. cerevisiae deletion strains, locus YOL006C, strain TOP1, hits give low values 1.09 | S. cerevisiae deletion strains, locus YOL012C, strain htz1 1.02 | S. cerevisiae deletion strains, locus YOL147C, strain pex11, hits give low values 0.997 | S. cerevisiae deletion strains, locus YOR001W, strain rrp6, hits give low values 1.01 | S. cerevisiae deletion strains, locus YOR061W, strain CKA2, hits give low values 1.02 | S. cerevisiae deletion strains, locus YOR069W, strain VPS5, hits give low values 1.02 | S. cerevisiae deletion strains, locus YOR070C, strain gyp1, hits give low values 0.988 | S. cerevisiae deletion strains, locus YOR080W, strain dia2, hits give low values 0.981 | S. cerevisiae deletion strains, locus YOR083W, strain WHI5 (second series), hits give low values 1.02 | S. cerevisiae deletion strains, locus YOR083W, strain WHI5, hits give low values 0.946 | S. cerevisiae deletion strains, locus YOR106W, strain vam3, hits give low values 0.994 | S. cerevisiae deletion strains, locus YOR136W, strain idh2, hits give low values 0.996 | S. cerevisiae deletion strains, locus YOR144C, strain elg1, hits give low values 0.997 | S. cerevisiae deletion strains, locus YOR184W, strain ser1, hits give low values 0.988 | S. cerevisiae deletion strains, locus YOR231W, strain MKK1, hits give low values 1.04 | S. cerevisiae deletion strains, locus YOR265W, strain rbl2, hits give low values 0.989 | S. cerevisiae deletion strains, locus YOR270C, strain vph1, hits give low values 1.01 | S. cerevisiae deletion strains, locus YOR290C, strain snf2, hits give low values 0.989 | S. cerevisiae deletion strains, locus YOR316C, strain cot1, hits give low values 0.999 | S. cerevisiae deletion strains, locus YPL051W, strain arl3, hits give low values 0.987 | S. cerevisiae deletion strains, locus YPL055C, strain LGE1, hits give low values 1.09 | S. cerevisiae deletion strains, locus YPL078C, strain atp4, hits give low values 0.989 | S. cerevisiae deletion strains, locus YPL106C, strain sse1, hits give low values 0.963 | S. cerevisiae deletion strains, locus YPL240C, strain hsp82, hits give low values 0.983 | S. cerevisiae deletion strains, locus YPL241C, strain CIN2, hits give low values 1.02 | S. cerevisiae deletion strains, locus YPL256C, strain CLN2, hits give low values 1.05 | S. cerevisiae deletion strains, locus YPR119W, strain clb2, hits give low values 1 | S. cerevisiae deletion strains, locus YPR141C, strain kar3, hits give low values 1 | S. cerevisiae deletion strains, locus YPR163C, strain tif3, hits give low values 0.992 | S. cerevisiae deletion strains, locus YPR167C, strain met16, hits give low values 0.991 | S. cerevisiae deletion strains, strain wtn01, hits give low values 1.02 | S. cerevisiae strains, strain wild type, hits give low values 1.01
